From PubChem BioAssay (NCATS)
Values without a mark were called inactive. Records with an inconclusive call do not appear. The source made the active and inactive calls. Unless noted, calls come from the whole dose curve; as a rule, active = well fitted curve in either direction with a large enough effect (not every such curve was filed as active); inconclusive = small, poorly fitted or top-dose-only effect, or another doubt; inactive = flat fitted curve, though single readings scatter. Residues, ends and D or L forms follow the SMILES beside them.

Key:
[1] = biological target: Lysosomal acid glucosylceramidase (Homo sapiens) (UniProt P04062); assay: Glucocerebrosidase-p2 (AID 348; in the data active = potency below about 10 µM; note: potency is the fitted concentration of half-maximal effect); details: purified GBA, blue fluorogenic substrate, 40 min
Sequence of Lysosomal acid glucosylceramidase (Homo sapiens) (P04062 whole entry, looked up): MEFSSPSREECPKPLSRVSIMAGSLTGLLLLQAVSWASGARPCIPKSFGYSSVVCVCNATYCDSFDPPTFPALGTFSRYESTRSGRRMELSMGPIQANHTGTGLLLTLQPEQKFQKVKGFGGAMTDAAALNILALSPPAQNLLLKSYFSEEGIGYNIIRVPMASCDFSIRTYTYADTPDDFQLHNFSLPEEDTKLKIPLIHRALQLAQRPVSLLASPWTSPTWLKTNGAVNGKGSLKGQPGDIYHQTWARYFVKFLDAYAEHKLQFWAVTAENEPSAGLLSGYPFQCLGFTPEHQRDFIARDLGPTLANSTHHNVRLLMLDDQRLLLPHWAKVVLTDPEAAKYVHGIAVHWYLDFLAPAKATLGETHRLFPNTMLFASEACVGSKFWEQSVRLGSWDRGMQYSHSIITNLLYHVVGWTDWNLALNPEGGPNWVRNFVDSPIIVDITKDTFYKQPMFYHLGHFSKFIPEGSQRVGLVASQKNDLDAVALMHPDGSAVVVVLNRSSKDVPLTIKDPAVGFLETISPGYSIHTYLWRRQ
How it was run: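 Normal human glucocerebrosidase (0.2 nM) with blue fluorogenic substrate (80 uM final) in citrate/phosphate pH 5.9 with 10mM sodium taurocholate, 0.01% tween-20; 40 min RT, NaOH/glycine stop; fluorescence Ex 365/Em 440; AC50 from a titration from 0.6 nM upwards.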

[2] = AP1 Signaling Pathway (AID 357); details: ME-180 AP-1-bla reporter, EGF-induced, beta-lactamase ratio, 5 h; at 7.69 µM (top of the series) unless noted;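 note: ME-180 reporter cells stimulated with EGF at its EC50 level; % is set by controls: 0 for no effect and ±100 for the full control effect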
How it was run: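 First, ME-180 AP-1-bla cells were cultured overnight at 37 °C in low-serum Opti-MEM. Next, titrated compounds with EC50 EGF were incubated 5 hours. Finally, CCF4 was added for 2.5 hours and the 460/530 nm ratio recorded.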

[3] = biological target: Cytochrome P450 1A2 (Homo sapiens) (UniProt P05177); assay: p450-cyp1a2 (AID 410; calls by dose curve; note: potency is the fitted concentration of half-maximal effect;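 for activity change, negative = inhibition: -100% = full effect of reference inhibitor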); details: recombinant CYP1A2, luciferin-ME demethylation, luminescence; series mostly up to 11.4 µM
Sequence of Cytochrome P450 1A2 (Homo sapiens) (P05177 whole entry, looked up): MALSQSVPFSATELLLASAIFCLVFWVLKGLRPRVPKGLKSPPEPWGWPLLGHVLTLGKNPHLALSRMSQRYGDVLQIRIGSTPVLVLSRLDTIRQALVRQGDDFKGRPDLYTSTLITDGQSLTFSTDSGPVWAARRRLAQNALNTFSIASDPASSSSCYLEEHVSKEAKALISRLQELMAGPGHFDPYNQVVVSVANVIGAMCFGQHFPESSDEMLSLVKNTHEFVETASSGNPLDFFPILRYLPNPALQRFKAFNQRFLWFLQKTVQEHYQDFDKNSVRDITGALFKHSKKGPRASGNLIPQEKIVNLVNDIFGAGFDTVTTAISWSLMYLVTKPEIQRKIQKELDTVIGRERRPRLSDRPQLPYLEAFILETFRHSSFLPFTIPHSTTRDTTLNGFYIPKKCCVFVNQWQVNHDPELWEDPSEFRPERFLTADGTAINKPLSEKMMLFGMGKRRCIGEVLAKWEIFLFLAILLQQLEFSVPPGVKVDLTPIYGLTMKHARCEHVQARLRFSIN
How it was run: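 Luminescent demethylation readout: Luciferin-ME (100uM, equal to Km) turned over by 20nM CYP1A2 for 60 min at room temperature after NADPH regeneration addition, following 10 min compound preincubation. Normalization used 57 uM furafylline as full inhibition.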

[4] = NFAT Signaling Pathway (AID 444); details: Jurkat NFAT-bla M1, carbachol, beta-lactamase ratio, 5 h; at 7.69 µM (top of the series) unless noted;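 note: carbachol stimulus at about its EC50 of 1 µM final; % is set by controls: 0 for no effect and ±100 for the full control effect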
How it was run: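 Jurkat cells carrying an NFAT-driven β-lactamase reporter and co-transfected muscarinic M1 receptor were treated with compound plus carbachol (1 uM final, an EC50 level) for 5 h at 37 °C. CCF4 loading followed for 1 h at RT; 460/530 nm ratio gave %activity.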

[5] = Stat Signaling Pathway (AID 446); details: ME-180 (cervical carcinoma) SIE beta-lactamase reporter, IL-6 stimulated, 5 h; at 7.69 µM (top of the series) unless noted;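 note: ME-180 cervical cancer cells given 40 pM IL-6 alongside compound; SIE-controlled beta-lactamase reporter measured as 460/530 nm FRET emission ratio; % is set by controls: 0 for no effect and ±100 for the full control effect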
How it was run: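 Emission at 460 and 530 nm (excitation 405 nm) reports SIE-controlled beta-lactamase in ME-180 cells. Cells received compound with 40 pM IL-6 for 5 hrs at 37 C; data scaled between 300 pM IL-6 and 125 nM JAK-inhibitor controls.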

[6] = biological target: Glucocorticoid receptor (Homo sapiens) (UniProt P04150); assay: GR-GFP Redistribution (AID 450;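 active = compounds whose dose series gives a full or clear partial fitted curve of increased nuclear translocation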; note: potency is the fitted concentration of half-maximal effect); details: U2OS GR-GFP nuclear translocation, laser cytometry, 2 h
Sequence of Glucocorticoid receptor (Homo sapiens) (P04150 whole entry, looked up, the tested form may be a part): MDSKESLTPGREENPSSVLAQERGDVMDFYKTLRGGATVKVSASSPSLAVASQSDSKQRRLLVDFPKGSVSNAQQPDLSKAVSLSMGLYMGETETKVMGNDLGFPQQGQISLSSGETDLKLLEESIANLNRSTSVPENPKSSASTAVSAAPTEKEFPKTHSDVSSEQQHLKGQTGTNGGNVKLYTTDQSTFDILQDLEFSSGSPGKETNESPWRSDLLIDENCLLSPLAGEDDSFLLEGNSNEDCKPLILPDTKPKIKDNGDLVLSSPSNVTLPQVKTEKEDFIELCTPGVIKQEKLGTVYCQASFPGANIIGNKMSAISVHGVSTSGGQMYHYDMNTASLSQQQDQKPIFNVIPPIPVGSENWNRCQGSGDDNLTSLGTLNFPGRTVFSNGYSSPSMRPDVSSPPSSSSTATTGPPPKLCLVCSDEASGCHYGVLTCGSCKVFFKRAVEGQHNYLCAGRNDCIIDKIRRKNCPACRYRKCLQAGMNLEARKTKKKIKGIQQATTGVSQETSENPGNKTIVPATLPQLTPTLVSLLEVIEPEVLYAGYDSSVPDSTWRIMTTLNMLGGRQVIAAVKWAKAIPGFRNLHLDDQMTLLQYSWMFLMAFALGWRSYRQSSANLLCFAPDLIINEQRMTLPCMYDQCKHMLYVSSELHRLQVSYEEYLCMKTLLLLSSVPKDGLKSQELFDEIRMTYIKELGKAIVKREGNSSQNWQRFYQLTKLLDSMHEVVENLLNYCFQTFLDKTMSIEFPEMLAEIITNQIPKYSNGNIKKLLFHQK

[7] = biological target: Glucocorticoid receptor (Homo sapiens) (UniProt P04150); assay: GR-EFC Redistribution (AID 451; calls by dose curve; note: potency is the fitted concentration of half-maximal effect); details: CHO-K1 GR-EFC translocation, beta-gal luminescence, 2 h
How it was run: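 CHO-K1 cells stably expressing nuclear-localized β-gal enzyme acceptor and GR fused C-terminally to the enzyme donor fragment; ligand-driven nuclear translocation restores β-gal by complementation. Compounds titrated up to 46 uM final, 2 h at 37 °C; luminescence read.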

[8] = biological target: Mitogen-activated protein kinase 10 (Mus musculus) (UniProt Q61831); assay: JNK3 AlphaScreen Assay (AID 530); details: JNK3 lysate, c-Jun phosphorylation; series mostly up to 11.4 µM;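 note: kinase came from lysate of stimulated human HepG2 cells; signal reports phosphorylation of biotinylated GST-cJun 1-79 at Ser73 with 10 µM ATP; % is set by controls: 0 for no effect and ±100 for the full control effect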
How it was run: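 Phosphorylation of biotinylated GST-cJun(1-79) at Ser73 is measured by AlphaScreen proximity luminescence. Enzyme is JNK3 in HepG2 lysates activated with interleukin-1beta and tumor necrosis factor alpha; ATP is 10 uM final.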

[9] = biological target: 3',5'-cyclic-AMP phosphodiesterase 4B (Homo sapiens) (UniProt Q07343); assay: qHTS Assay for Inhibitors of PDE-IV (AID 607; active = well fitted activation curve with a large enough effect in the main read-out, with a control signal flat, not every such curve was filed as active; note: % of control where 0% means no effect); details: HEK293 ACTOne CNG channel cells, membrane potential fluorescence; series mostly up to 22.9 µM
Sequence of 3',5'-cyclic-AMP phosphodiesterase 4B (Homo sapiens) (Q07343 whole entry, looked up): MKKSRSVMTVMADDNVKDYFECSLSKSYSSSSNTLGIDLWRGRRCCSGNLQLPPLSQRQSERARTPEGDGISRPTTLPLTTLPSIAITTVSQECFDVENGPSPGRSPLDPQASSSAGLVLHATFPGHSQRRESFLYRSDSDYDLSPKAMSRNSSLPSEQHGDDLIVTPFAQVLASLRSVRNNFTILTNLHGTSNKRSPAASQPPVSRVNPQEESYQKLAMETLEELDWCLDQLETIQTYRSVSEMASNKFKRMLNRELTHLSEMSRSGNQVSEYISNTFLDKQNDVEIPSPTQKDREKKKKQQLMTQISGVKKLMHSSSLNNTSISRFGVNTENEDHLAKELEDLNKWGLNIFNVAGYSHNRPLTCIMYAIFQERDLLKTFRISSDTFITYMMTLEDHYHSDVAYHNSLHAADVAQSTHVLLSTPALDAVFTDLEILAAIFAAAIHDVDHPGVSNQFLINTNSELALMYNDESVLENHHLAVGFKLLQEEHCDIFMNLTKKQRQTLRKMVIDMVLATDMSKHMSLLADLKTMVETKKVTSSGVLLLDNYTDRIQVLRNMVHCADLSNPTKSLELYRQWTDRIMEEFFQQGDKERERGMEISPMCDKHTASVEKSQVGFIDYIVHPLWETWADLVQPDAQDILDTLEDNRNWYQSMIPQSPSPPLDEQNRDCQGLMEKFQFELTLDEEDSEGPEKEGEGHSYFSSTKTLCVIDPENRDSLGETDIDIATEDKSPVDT
How it was run: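 The readout is membrane depolarisation from a cAMP-sensing CNG channel, detected with a potential dye at ex 535/em 590. Cells were HEK293-derived (endogenous PDE-IV) at 1000 cells/well, titrated up to 22.9 uM final.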

Row | SMILES | Potency [1] [µM] | activity change, negative = inhibition [2] [%] | Potency [3] | activity change, negative = inhibition [4] [%] | activity, negative = inhibition [5] [%] | Potency [6] | Potency [7] | Potency [8] | Potency [9] | activity change, negative = inhibition [3]
1 | O[C@]1(c2ccccc2)c2ccccc2NC2=NCCN21 | > 11.4 | 12.3 | inactive | -13.7 | 4.27 | > 46 µM | > 9.22 µM | inactive | inactive | –
2 | NC(N)=NC(N)=Nc1ccc(S(=O)(=O)O)cc1 | > 11.4 | 1.18 | inactive | 0.0165 | -0.308 | > 46 µM | > 9.22 µM | inactive | inactive | –
3 | NCC(=O)NC1(C(=O)O)CCCC1 (HELM PEPTIDE1{G.[O=C(O)C1(N[*:1])CCCC1]}$$$$V2.0) | > 11.4 | 4.89 | inactive | -2.62 | 12.2 | > 46 µM | > 9.22 µM | inactive | inactive | –
4 | CC[C@](N)(C(=O)O)C(C)C | > 11.4 | 6.23 | inactive | -9.09 | -6.84 | > 46 µM | > 9.22 µM | inactive | inactive | –
5 | Cn1c(=O)c2c(ncn2CN2CCN(Cn3cnc4c3c(=O)n(C)c(=O)n4C)CC2)n(C)c1=O | > 11.4 | -1.04 | – | 7.2 | 2.15 | > 46 µM | > 9.22 µM | inactive | inactive | -18.2% [at 2.29 µM]
6 | Cc1ccc(S(=O)(=O)NC(=O)OC23COCN2COC3)cc1 | > 11.4 | 8.05 | inactive | 27.6 | 15.3 | > 46 µM | > 9.22 µM | inactive | inactive | –
7 | Cc1cc(C)c2nc3c(c([C@H](O)[C@@H]4CCCCN4)c2c1)CC/C3=C/c1ccc(Cl)cc1 | > 11.4 | 4.75 | inactive | -2.24 | 1.11 | > 46 µM | > 9.22 µM | inactive | inactive | –
8 | Cn1c(=S)c2[nH]c(SCCN3CCCC3)nc2n(C)c1=O | > 11.4 | -5.98 | – | 11.4 | -0.274 | > 46 µM | > 9.22 µM | inactive | inactive | -29.7% [at 2.29 µM]
9 | COc1cc(N=C(N)N=C(N)N)c2ncccc2c1 | > 11.4 | -8.09 | 398 nM (active) | 3.48 | -1.33 | > 46 µM | > 9.22 µM | inactive | inactive | –
10 | O=C(O)C/C(=C\c1ccccc1)C(=O)O | > 11.4 | 7.15 | inactive | -2.46 | 10.5 | > 46 µM | > 9.22 µM | inactive | inactive | –
11 | CC(=O)[C@]1(O)CC[C@@H]2[C@H]3C[C@@H](C)C4=CC(=O)CC[C@@]4(C)[C@H]3[C@@H](O)C[C@]21C | > 11.4 | -0.0488 | – | 16.8 | -9.62 | < 2.95e-05 µM (active) | 0.0236 µM (active) | inactive | inactive | -2% [at 2.29 µM]
12 | CN(C)CCSCCO | > 11.4 | 7.7 | – | 2.29 | 9.73 | > 46 µM | > 9.22 µM | inactive | inactive | -14.3% [at 2.29 µM]
13 | Cc1ccc(S(=O)(=O)Oc2cc(N)c3c(n2)CCC3)cc1 | > 11.4 | 11.1 | – | 9.71 | -5.99 | > 46 µM | > 9.22 µM | inactive | inactive | -19.4% [at 2.29 µM]
14 | Cc1cc(C)nc(SCCc2cccc[n+]2C)n1 | > 11.4 | -4.14 | – | -24.4 | 6.72 | > 46 µM | > 9.22 µM | inactive | inactive | -18.6% [at 2.29 µM]
15 | CN(C(=O)c1ccncc1)c1ccccc1 | > 11.4 | -3.23 | inactive | 6.33 | 0.69 | > 46 µM | > 9.22 µM | inactive | inactive | –
